Screens deposited in PubChem BioAssay by National Center for Advancing Translational Sciences (NCATS).
Hits are enriched below; roughly 11% of the tested compounds scored in any of these assays.
HEK293 tox: Cytotoxic Profiling in HEK 293 Cell Line of Diverse Libraries Using Quantitative High-Throughput Screening | HEK 293 viability, ATP luminescence (CellTiter-Glo), 48-72 h | Potency, µM (highest dose often 115 µM), for inactives: at the highest dose activity change, negative = cytotoxicity, usual class: inhibitors | actives 6.6% (n = 94,000) | AID 1345083, 2018; active means well fitted curve in the direction sought with a large enough effect; inconclusive means small, poorly fitted or top-dose-only effect, or another doubt; inactive means no such curve, though single readings can be large; an effect the other way counts as inactive or inconclusive; further: on the % scale 0 is the no-effect control and ±100 the full control effect; nearly all actives have a fitted effect of over 60% in size
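Cells seeded first (HEK 293, 250 cells/well), then compound added by pintool. Incubation ran 48 or 72 hr at 37 degree Celsius. CellTiter-Glo was added and luminescence imaged after 10 min at room temperature.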
NPR1 antag: Natriuretic polypeptide receptor (hNpr1) antagonism - Primary qHTS. Atrial natriuretic peptide receptor 1 (Homo sapiens), P16066. HEK293 hNpr1 GloSensor cGMP, ANP-stimulated luminescence. Potency, µM (series often up to 46.3 µM), for the others: at the top dose activity change, negative = inhibition, usual class: inhibitors. actives 1.6% (n = 76,000); further: on the % scale 0 is the no-effect control and ±100 the full control effect; nearly all actives have a fitted effect of over 60% in size
Target sequence (P16066 whole entry, looked up): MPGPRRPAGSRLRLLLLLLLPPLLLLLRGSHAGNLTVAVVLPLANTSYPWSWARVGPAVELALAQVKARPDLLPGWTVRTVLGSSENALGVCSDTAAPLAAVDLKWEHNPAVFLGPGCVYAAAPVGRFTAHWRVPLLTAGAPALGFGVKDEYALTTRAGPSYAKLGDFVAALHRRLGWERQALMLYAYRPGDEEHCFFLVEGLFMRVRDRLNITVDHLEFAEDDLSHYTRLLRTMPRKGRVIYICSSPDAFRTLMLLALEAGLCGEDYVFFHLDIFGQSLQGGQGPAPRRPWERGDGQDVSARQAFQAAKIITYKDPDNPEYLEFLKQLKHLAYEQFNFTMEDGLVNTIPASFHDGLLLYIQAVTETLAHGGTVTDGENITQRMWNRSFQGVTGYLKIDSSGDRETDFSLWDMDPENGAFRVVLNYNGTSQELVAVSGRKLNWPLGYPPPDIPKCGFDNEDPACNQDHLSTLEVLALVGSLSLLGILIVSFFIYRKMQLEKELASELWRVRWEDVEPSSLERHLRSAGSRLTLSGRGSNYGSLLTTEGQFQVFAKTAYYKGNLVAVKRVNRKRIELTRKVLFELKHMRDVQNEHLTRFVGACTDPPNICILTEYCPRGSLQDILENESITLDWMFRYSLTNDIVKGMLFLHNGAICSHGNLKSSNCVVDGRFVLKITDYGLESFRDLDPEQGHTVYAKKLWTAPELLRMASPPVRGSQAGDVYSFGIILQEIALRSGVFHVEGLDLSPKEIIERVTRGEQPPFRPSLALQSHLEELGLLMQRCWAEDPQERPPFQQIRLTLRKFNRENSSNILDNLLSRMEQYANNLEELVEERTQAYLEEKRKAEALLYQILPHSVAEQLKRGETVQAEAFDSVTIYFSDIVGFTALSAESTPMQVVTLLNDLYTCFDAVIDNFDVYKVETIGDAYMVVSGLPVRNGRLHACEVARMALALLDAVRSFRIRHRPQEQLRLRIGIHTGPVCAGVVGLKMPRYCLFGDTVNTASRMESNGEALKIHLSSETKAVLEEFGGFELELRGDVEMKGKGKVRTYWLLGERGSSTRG
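Compound pre-incubated 30 min at room temperature on GloSensor-loaded HEK293 cells stably carrying hNpr1 and the pGS-40F cGMP biosensor. Stimulation uses hNppA at 0.1 nM final; luminescence is taken at baseline and 20 min post-agonist.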
FLuc inh: Firefly luciferase inhibition profiling of diverse chemical library using quantitative high-throughput screening. Luciferin 4-monooxygenase (Photinus pyralis), P08659. purified P. pyralis luciferase, luminescence, biochemical. Potency, µM (series often up to 115 µM), most hits filed as inhibitors. actives 2.5% (n = 76,000). AID 1347043, 2019; active means well fitted curve in the direction sought with a large enough effect; inconclusive means small, poorly fitted or top-dose-only effect, or another doubt; inactive means no such curve, though single readings can be large; an effect the other way counts as inactive or inconclusive; further: on the % scale 0 is the no-effect control and ±100 the full control effect; nearly all actives have a fitted effect of over 65% in size
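Luminescence read by CCD imaging after purified firefly luciferase (10nM final) was added to substrate buffer holding 10uM D-luciferin and 10uM ATP, pH 7.5, pre-dosed with compound.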
NIH3T3 tox: Cytotoxic Profiling in NIH 3T3 Cell Line of Diverse Libraries Using Quantitative High-Throughput Screening; NIH 3T3 viability, CellTiter-Glo ATP luminescence, 48-72 h; Potency, µM (series often up to 96.7 µM), for the others: at the highest dose activity change, negative = cytotoxicity, actives largely listed as inhibitors; actives 4.3% (n = 94,000); AID 1345082, 2018; active means well fitted curve in the direction sought with a large enough effect; inconclusive means small, poorly fitted or top-dose-only effect, or another doubt; inactive means no such curve, though single readings can be large; an effect the other way counts as inactive or inconclusive; further: on the % scale 0 is the no-effect control and ±100 the full control effect; nearly all actives have a fitted effect of over 55% in size
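ATP-dependent luminescence (CellTiter-Glo) served as the viability signal for NIH 3T3 cells treated with compound for 48 or 72 hr at 37 °C.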
Npr1 antag conf: Natriuretic polypeptide receptor (hNpr1) antagonism - Confirmation | shares compounds with NPR1 antag | HEK293 hNpr1 cGMP GloSensor luminescence, ANP-stimulated | Potency, µM (highest dose often 57.6 µM), for inactives: at the top dose activity change, negative = inhibition, most hits filed as inhibitors | actives 76% (n = 1,400) | AID 1347044, 2019; further: nearly all actives have a fitted effect of over 70% in size
Npr2 selectivity: Natriuretic polypeptide receptor (hNpr2) antagonism - Subtype selectivity assay; Potency, µM (series often up to 57.6 µM), inactives show at the top dose activity change, negative = inhibition, most hits filed as inhibitors; AID 1347046, 2019; HEK293 hNpr2 GloSensor cGMP luminescence, CNP-stimulated; shares compounds with NPR1 antag; actives 67% (n = 1,400); further: nearly all actives have a fitted effect of over 70% in size
FLuc inh counter: Natriuretic polypeptide receptor (hNpr1) antagonism - Confirmation firefly luciferase (FLuc) inhibition counterscreen; Potency, µM (highest dose often 57.6 µM), inactives show at the highest dose activity change, negative = inhibition, actives largely listed as inhibitors; shares compounds with NPR1 antag; purified FLuc enzyme, luminescence, Km substrate; actives 0.7% (n = 1,400); AID 1347047, 2019; active means well fitted curve in the direction sought with a large enough effect; inconclusive means small, poorly fitted or top-dose-only effect, or another doubt; inactive means no such curve, though single readings can be large; an effect the other way counts as inactive or inconclusive; further: 0% is about no effect
GloSensor cGMP: Natriuretic polypeptide receptor (hNpr1) antagonism - Counterscreen GloSensor control cell line. actives 69% (n = 1,400). Potency, µM (titrated, usually from 57.6 µM), for the others: at the top dose activity change, negative = inhibition, hits mostly inhibitors. AID 1347051, 2019. shares compounds with NPR1 antag. HEK293 GloSensor cGMP, SNP-stimulated, luminescence; further: on the % scale 0 is the no-effect control and ±100 the full control effect; nearly all actives have a fitted effect of over 70% in size
Active calls of the source: *; i = inactive; ? = inconclusive; / = no result given; [ ] = remark or other dose. Unless noted, the call rests on the fitted dose curve. Potency means the concentration at half of the fitted maximal effect.

SMILES | HEK293 tox | NPR1 antag | FLuc inh | NIH3T3 tox | Npr1 antag conf | Npr2 selectivity | FLuc inh counter | GloSensor cGMP
N#Cc1cccc(NC(=O)O[C@@H]2CO[C@H]3[C@@H]2OC[C@@H]3Nc2nccc(-c3cccc(F)c3)n2)c1 | 10µM* | 11.2µM* | i | 22.4µM* | 19.3µM* | 19.3µM* | 0.7% | 19.3µM*
Cc1nn(-c2ccccc2)c2c1C(C)N(C1CCCN(C(=O)N(C)C)C1)C2=O (stereo unspecified) | ? | / | / | -19.5% | / | / | / | /
COc1ccc(N2CCN(C(=O)Nc3nc(C)ns3)CC2(C)C)cc1 | 10µM* | 7.94µM* | i | ? | 12.2µM* | 15.3µM* | 2.8% | 8.62µM*
CCN1C(=O)CCC2(C(=O)NCCc3c[nH]c4ccccc34)CCCC=C12 (stereo unspecified) | -19.2% | -6.8% | ? | -20.5% | / | / | / | /
CC1=NS(=O)(=O)N(C)C=C1C(=O)OCc1nc(-c2ccc(C(F)(F)F)cc2)no1 | 39.8µM* | 10µM* | i | ? | 9.68µM* | 10.9µM* | 0.3% | 9.68µM*
COc1ccc(OC)c(CN2CCCn3nc(C)c(-c4ccccc4OCc4ccccc4)c32)c1 | 11.2µM* | 7.08µM* | i | 8.91µM* | 13.7µM* | 19.3µM* | -1.0% | 12.2µM*
O=C(c1ccc(F)cc1)N1CCC(Cc2nc(-c3cnccn3)no2)CC1 | ? | -15.5% | i | ? | / | / | / | /
Cc1nn2c(c1-c1ccccc1C(C)C)N(CCC(C)C)CCC2 | 11.2µM* | 2.51µM* | i | 8.91µM* | 1.57µM* | 2.5µM* | -10.2%[86.2 µM] | 1.77µM*
Cc1cc2c(-c3ccccc3)nc(-c3c(C)noc3C)cc2[nH]1 | ? | 4.7%[70.6 µM] | i | ? | / | / | / | /
C[S+](=O)([O-])NCCn1ccc2cc(OC3CCN(c4ncc(F)cn4)CC3)cnc21 | ? | 22.4µM* | i | ? | 19.8µM* | 28µM* | -0.6%[86.2 µM] | 22.2µM*
COC[C@H]1CCCN1[C@@H]1[C@H](O)[C@H](CO)O[C@@H]1CN(Cc1cccc(Cl)c1)Cc1cccc(Cl)c1 | ? | 3.5% | i | ? | / | / | / | /
CC1=C[C@@H](CNC(=O)c2ccccc2)[C@H](C(C)C)C[C@H]1CC(=O)N1CCOCC1 | -10.8%[172 µM] | 3.1%[70.6 µM] | i | -1.6%[138 µM] | / | / | / | /
O=C(NC[C@H]1Cn2c(-c3ccc4c(c3)OCO4)cnc2CO1)Nc1ccccc1 | ? | -25.5%[70.6 µM] | ? | ? | / | / | / | /
O=C1Nc2ccccc2CN(CC2CCCCC2)C12CCNC2 (stereo unspecified) | 89.1µM* | / | / | 22.4µM* | ? | 13.5µM* | 4.4% | -7.4%
COc1ccc(CCCN2C(=O)O[C@@H]3CN(c4cc(OC)ncn4)C[C@@H]32)cc1 | ? | 12.6µM* | i | ? | 24.3µM* | 21.7µM* | -0.8% | 21.7µM*
O=C(c1ccc(F)cc1)N1CCCN(c2ccc3nnc(-c4ccccc4)n3n2)CC1 | -18.8% | / | / | ? | / | / | / | /
CCOC(=O)[C@H]1C[C@]2(CCCCN(CCO)C2=O)N(C(=O)C(CC)CC)[C@H]1c1ccco1 | ? | / | / | -20.8% | / | / | / | /
CC1=NS(=O)(=O)N(C)C=C1C(=O)OCc1nc(-c2cccc(Cl)c2)no1 | ? | 14.1µM* | i | -18.9% | 21.7µM* | ? | 0.1% | ?
COCC(=O)NC1CCC12CCN(C(=O)c1ccc(C)nc1)CC2 (stereo unspecified) | -16.4% | -1.2% | i | -8.0% | / | / | / | /
CCOc1ccc(C(=O)N2CCCN(c3cc(-c4ccc(Cl)cc4)[nH]n3)CC2)cc1 | 39.8µM* | ? | i | ? | 19.3µM* | 21.7µM* | 3.6% | 17.2µM*
CN(Cc1nc(Cc2ccccc2Cl)no1)Cc1cccc2cnccc12 | ? | 14.1µM* | i | ? | 10.9µM* | 12.2µM* | 0.4% | 10.9µM*
O=C(C1CC1)N1CCCC(C(=O)N2CCC(c3nc4ncccc4[nH]3)C2)C1 (stereo unspecified) | 4.4% | / | / | -18.8% | / | / | / | /
COc1ccc(-c2cnc([C@@H]3COCCN3Cc3cccc(C#N)c3)[nH]2)cc1 | ? | -1.3%[70.6 µM] | i | -18.2%[138 µM] | / | / | / | /
CC(=O)NCC1CCCN(Cc2ccc(-c3ccccc3C#N)o2)C1 (stereo unspecified) | -21.3% | -22.0% | i | -25.6% | ? | ? | -1.2% | 8.1%
COc1ccc(C(=O)N[C@H]2CO[C@H]3[C@@H]2OC[C@@H]3n2nnnc2Oc2cccc(N(C)C)c2)cc1 | ? | 7.08µM* | i | ? | 12.2µM* | 12.2µM* | 2.2% | 9.68µM*
SMILES | HEK293 tox | NPR1 antag | FLuc inh | NIH3T3 tox | Npr1 antag conf | Npr2 selectivity | FLuc inh counter | GloSensor cGMP
COCCN1C(=O)c2ccccc2C(C(=O)Nc2cc(C)ccc2OC)C12CCCCC2 (stereo unspecified) | ? | ? | i | -15.6% | 21.7µM* | 12.2µM* | -2.8% | 7.8%
CCOc1ccccc1N1CCN(C(=O)CCn2ccn3nc4c(c3c2=O)CCCC4)CC1 | -16.6% | ? | i | -20.2% | ? | ? | 1.2% | -2.0%
COCCn1c(=O)c(C(=O)N2CCN(C(=O)Nc3ccccc3)CC2)nc2cccnc21 | i | / | / | -13.8% | / | / | / | /
Cc1nn2c(c1-c1ccccc1OCc1ccccc1)N(C(=O)CCc1cccnc1)CCC2 | ? | ? | i | ? | ? | ? | 3.7% | -2.3%
COc1ccc(-n2c(=O)c3c(n2Cc2ccccc2)CN(C(C)=O)CC3)cc1 | 2.5%[172 µM] | 5.1%[70.6 µM] | i | ? | / | / | / | /
Clc1ccc(CN2CCC3(CC2)CC(c2cccnc2)=NO3)cc1 | ? | / | / | -22.1% | 27µM* | ? | 4.2% | 24.1µM*
O=C(Nc1ccccc1)O[C@@H]1CO[C@H]2[C@@H]1OC[C@@H]2NC(=O)c1ccc2c(c1)OCO2 | ? | 31.6µM* | i | ? | ? | ? | -11.4%[86.2 µM] | ?
O=C1COc2ccc(-c3ccc(Cl)cc3)nc2CN1Cc1ccccc1 | 63.1µM* | ? | i | ? | 31.4µM* | 22.2µM* | 2.5%[86.2 µM] | ?
